Experimental data published in PubChem BioAssay (EPA / NIEHS).
Results filed as inconclusive are left out. Activity calls are given as the source filed them. How the source made its calls, unless noted: active means hit-call score of the fitted dose curve at least 0.9, where 1 is the maximum; inconclusive means response in the unintended direction; inactive means score below 0.9.

Columns and labels:
[1] = ATG_M_19_CIS: Attagene CIS-FACTORIAL HepG2 Assay for M19 Transcription Factor (Internal Marker) (AID 2282939; active means hit-call score of the fitted dose curve at least 0.9, where 1 is the maximum; inactive means score below 0.9); conditions: HepG2 Attagene CIS-FACTORIAL M19 internal marker reporter; actives raise or lower the signal
Outline: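 Readout: fluorescent reporter-transcript fragments by capillary electrophoresis after RT-PCR. Human HepG2 liver cells carried transfected MRTU constructs reporting endogenous transcription-factor activity; exposure 24 h. Gain or loss of signal fitted relative to DMSO.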

[2] = ATG_GATA_CIS: Attagene CIS-FACTORIAL HepG2 Assay for human GATA Binding Protein (AID 2282944; active means hit-call score of the fitted dose curve at least 0.9, where 1 is the maximum; inactive means score below 0.9); conditions: HepG2 GATA cis-element reporter, Attagene multiplex mRNA; actives raise or lower the signal
Outline: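 Read-out: fluorescent reporter mRNA fragments resolved by capillary electrophoresis after RT-PCR. Human liver HepG2 cells carried transiently transfected cis-regulated reporter constructs; chemicals incubated 24 h; gain or loss of signal fitted relative to DMSO.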

[3] = ATG_GRE_CIS: Attagene CIS-FACTORIAL HepG2 Assay for human Glucocorticoid Response Elements (GRE) (AID 2282947; active means hit-call score of the fitted dose curve at least 0.9, where 1 is the maximum; inactive means score below 0.9); conditions: HepG2 GRE cis-reporter, Attagene multiplex mRNA; actives raise or lower the signal
Outline: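 Reporter transcripts read by RT-PCR with capillary electrophoresis fluorescence after a 24 h chemical exposure of HepG2 cells transiently transfected with multiple cis-element reporter units. Gain or loss fitted against DMSO.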

[4] = target: Hepatocyte nuclear factor 6 (Homo sapiens) (UniProt Q9UBC0); assay: ATG_HNF6_CIS: Attagene CIS-FACTORIAL HepG2 Assay for human Hepatocyte Nuclear Factor 6 (HNF6) (AID 2282952; active means hit-call score of the fitted dose curve at least 0.9, where 1 is the maximum; inactive means score below 0.9); conditions: HepG2 Attagene cis-factorial HNF6 reporter transcription; actives raise or lower the signal
Outline: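 Endogenous transcription factor activity in human HepG2 liver cells was captured through cis-regulated reporter constructs. After 24 h treatment, reporter mRNA was measured by RT-PCR with capillary electrophoresis, and activity was fitted in both directions relative to DMSO.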

[5] = ATG_PBREM_CIS: Attagene CIS-FACTORIAL HepG2 Assay for human Phenobarbital-responsive Enhancer Module (PBREM) (AID 2282955; active means hit-call score of the fitted dose curve at least 0.9, where 1 is the maximum; inactive means score below 0.9); conditions: HepG2 PBREM cis-reporter, Attagene multiplexed transcription; actives raise or lower the signal
Outline: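 Readout: reporter mRNA, fluorescent RT-PCR fragments separated by capillary electrophoresis. System: HepG2 transiently transfected with cis-regulated reporter units. Exposure: 24 h. Analysis: bidirectional, DMSO baseline.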

[6] = ATG_M_06_TRANS: Attagene TRANS-FACTORIAL HepG2 Assay for M06 Transcription Factor (Internal Marker) (AID 2282983); conditions: HepG2 Attagene TRANS M06 internal marker reporter
Outline: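 Human liver HepG2 cells bearing transiently transfected chimeric NR-GAL4 reporter units were treated with chemicals for 24 h. Total RNA was reverse-transcribed, reporter sequences amplified and labelled, then quantified by capillary electrophoresis. Activity was fitted upward relative to DMSO.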

[7] = ATG_M_32_TRANS: Attagene TRANS-FACTORIAL HepG2 Assay for M32 Transcription Factor (Internal Marker) (AID 2282984); conditions: HepG2 Attagene TRANS M32 internal marker reporter;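 further: transcript level of a background control reporter unit measured by RT-PCR and capillary electrophoresis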
Outline: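 Internal background reporter in transfected HepG2: after 24 h chemical exposure, RNA reverse-transcribed, reporter cDNA amplified, fluorescently labelled and HpaI-cut, then sized by capillary electrophoresis. Gain of signal fitted against DMSO control.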

[8] = ATG_NFI_CIS: Attagene CIS-FACTORIAL HepG2 Assay for human Nuclear Factor I (NFI) (AID 2282989; active means hit-call score of the fitted dose curve at least 0.9, where 1 is the maximum; inactive means score below 0.9); conditions: HepG2 cis-regulatory reporter, NFI response element transcription; actives raise or lower the signal
Outline: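 Read-out: reporter mRNA via RT-PCR plus capillary electrophoresis with fluorescence detection. Transiently transfected HepG2 (endogenous TF activity on cis promoters), 24 h compound exposure; gain or loss of signal fitted against DMSO.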

[9] = ATG_NF_kB_CIS: Attagene CIS-FACTORIAL HepG2 Assay for human Nuclear Factor Kappa B (NF-kB) (AID 2282991; active means hit-call score of the fitted dose curve at least 0.9, where 1 is the maximum; inactive means score below 0.9); conditions: HepG2 Attagene cis-factorial NF-kB reporter mRNA; actives raise or lower the signal
Outline: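 After 24 h compound incubation, transfected HepG2 cells yield total RNA; reporter cDNA is PCR-amplified, end-labelled with 6-FAM, HpaI-digested and analysed on a genetic analyser. Endogenous factor activity, DMSO-referenced bidirectional fit.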

[10] = target: Retinoic acid receptor RXR-alpha (Homo sapiens) (UniProt P19793); assay: ATG_RXRa_TRANS: Attagene TRANS-FACTORIAL HepG2 Assay for human Retinoid X Receptor alpha (RXRa) (AID 2283012)
Outline: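 TRANS format reporting activity of exogenous RXRa-Gal4 chimera in transiently transfected HepG2, 24 h exposure. Reporter transcripts quantified by RT-PCR with capillary electrophoresis, with gain of signal scored relative to DMSO.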

[11] = target: human Retinoid X Receptor beta (RXRb), RXRB (gene 6257) (UniProt P28702); assay: ATG_RXRb_TRANS: Attagene TRANS-FACTORIAL HepG2 Assay for human Retinoid X Receptor beta (RXRb) (AID 2283013)
Outline: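 Readout is reporter transcript induction after 24 h dosing. It is measured by RT-PCR of total RNA followed by fluorescent capillary electrophoresis. HepG2 liver cells carry transfected multiple reporter units driven by an exogenous RXRb-Gal4 fusion; activity is relative to DMSO.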

[12] = target: human Vitamin D Receptor (VDR), VDR (gene 7421) (UniProt P11473); assay: ATG_VDR_TRANS: Attagene TRANS-FACTORIAL HepG2 Assay for human Vitamin D Receptor (VDR) (AID 2283022)
Outline: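 Fluorescence of labelled reporter cDNA fragments, resolved by capillary electrophoresis, gives mRNA induction after 24 h treatment of HepG2 cells carrying transfected Gal4-fusion reporter units. Activity is fitted in the positive direction with DMSO as baseline.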

[13] = target: Paired box protein Pax-6 (Homo sapiens) (UniProt P26367); assay: ATG_Pax6_CIS: Attagene CIS-FACTORIAL HepG2 Assay for human Paired Box 6 (PAX6) (AID 2282956; active means hit-call score of the fitted dose curve at least 0.9, where 1 is the maximum; inactive means score below 0.9); conditions: HepG2 CIS-FACTORIAL PAX6 reporter transcription, RNA readout; actives raise or lower the signal
Outline: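 DMSO-referenced bidirectional fits of reporter mRNA fluorescence; HepG2 with transient cis-promoter MRTUs, 24 h post-dose, RT-PCR plus capillary electrophoresis detection.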

[14] = TOX21_p53_BLA_p2_viability: Viability Assessment in the Tox21 HCT-116 p53 Agonism Beta-lactamase Assay, Phase 2 (AID 2283591);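 further: compound exposure lasted 16 h at 37 °C; actives lower the ATP signal meaning cytotoxicity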
Outline: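 Cytotoxicity readout: CellTiter-Glo ATP luminescence, 30 min at room temperature, after the beta-lactamase read. Cells were HCT116 exposed 16 h at 37C to compounds pin-transferred at 217-fold dilution from DMSO stocks.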

[15] = target: Cellular tumor antigen p53 (Homo sapiens) (UniProt P04637); assay: TOX21_p53_BLA_p2_ratio: Tox21 HCT-116 p53 Agonism Beta-lactamase Assay, Ratio, Phase 2 (AID 2283592)
Outline: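 Cleaved-to-uncleaved substrate ratio (460 vs 530 nm) measured in HCT116 cells with an inducible beta-lactamase reporter linked to p53 activity. Compounds incubated 16 h at 37C before 2 h room-temperature CCF4-AM loading.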

[16] = target: Cellular tumor antigen p53 (Homo sapiens) (UniProt P04637); assay: TOX21_p53_BLA_p3_ratio: Tox21 HCT-116 p53 Agonism Beta-lactamase Assay, Ratio, Phase 3 (AID 2283596)
Outline: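 Cells were seeded at 4000/well, rested 5 h at 37C, then dosed with DMSO compound solutions (217-fold dilution) for 16 h. CCF4-AM substrate was loaded for 2 h at room temperature, and the 460/530 nm emission ratio was fitted for gain of signal versus DMSO.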

[17] = target: Cellular tumor antigen p53 (Homo sapiens) (UniProt P04637); assay: TOX21_p53_BLA_p5_ratio: Tox21 HCT-116 p53 Agonism Beta-lactamase Assay, Ratio, Phase 5 (AID 2283599)
Outline: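 Beta-lactamase reporter ratio (blue 460 nm over green 530 nm, 405 nm excitation) after 2 h CCF4-AM loading, in HCT-116 cells exposed 16 h at 37 C to compounds pinned at 217-fold dilution. Increases relative to DMSO baseline scored.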

[18] = ATG_TA_CIS: Attagene CIS-FACTORIAL HepG2 Assay for human TA Basal Promoter (AID 2282964; active means hit-call score of the fitted dose curve at least 0.9, where 1 is the maximum; inactive means score below 0.9); conditions: HepG2 Attagene CIS-factorial TA basal promoter reporter; actives raise or lower the signal
Outline: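 Transfected HepG2, 24 h compound exposure; RNA → RT-PCR → FAM primer extension → HpaI cut → CE fluorescence. Gain/loss-of-signal fitted against DMSO negative control. Background-control readout.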

[19] = target: Hepatocyte nuclear factor 4-alpha (Homo sapiens) (UniProt P41235); assay: ATG_HNF4a_TRANS: Attagene TRANS-FACTORIAL HepG2 Assay for human Hepatocyte Nuclear Factor 4 alpha (HNF4a) (AID 2282982); conditions: HepG2 HNF4a transactivation reporter, mRNA readout
Outline: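 Activity of an exogenous HNF4a–Gal4 fusion scored as induced GAL4-UAS reporter transcripts after 24 h chemical exposure of transfected human HepG2 cells. Read-out via RT-PCR with 6-FAM labelling and capillary electrophoresis; rise over DMSO baseline.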

[20] = target: Cellular tumor antigen p53 (Homo sapiens) (UniProt P04637); assay: TOX21_p53_BLA_p4_ratio: Tox21 HCT-116 p53 Agonism Beta-lactamase Assay, Ratio, Phase 4 (AID 2283601)
Outline: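 Signal is the blue/green (460nm/530nm) ratio of cleaved versus uncleaved CCF4-AM substrate, read after 2 h substrate loading. Cells were HCT116 carrying the p53-responsive beta-lactamase reporter, dosed 16 h at 37C, 5% CO2; CellTiter-Glo measured in parallel.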

Measured: AC50

Chain of Hepatocyte nuclear factor 6 (Homo sapiens) (Q9UBC0 whole entry, looked up): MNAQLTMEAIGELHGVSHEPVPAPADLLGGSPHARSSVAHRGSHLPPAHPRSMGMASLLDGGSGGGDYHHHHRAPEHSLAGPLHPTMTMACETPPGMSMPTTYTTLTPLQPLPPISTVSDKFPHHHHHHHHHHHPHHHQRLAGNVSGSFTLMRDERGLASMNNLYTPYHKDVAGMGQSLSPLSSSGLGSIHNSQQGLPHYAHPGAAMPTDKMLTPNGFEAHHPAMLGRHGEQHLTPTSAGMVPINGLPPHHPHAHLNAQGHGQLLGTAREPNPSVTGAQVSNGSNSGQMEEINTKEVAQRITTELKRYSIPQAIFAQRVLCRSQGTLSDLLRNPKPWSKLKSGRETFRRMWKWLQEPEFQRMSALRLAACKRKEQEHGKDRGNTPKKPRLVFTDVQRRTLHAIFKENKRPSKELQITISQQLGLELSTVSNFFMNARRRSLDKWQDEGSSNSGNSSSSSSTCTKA
Chain of human Retinoid X Receptor beta (RXRb), RXRB (gene 6257) (P28702 whole entry, looked up, the tested form may be a part): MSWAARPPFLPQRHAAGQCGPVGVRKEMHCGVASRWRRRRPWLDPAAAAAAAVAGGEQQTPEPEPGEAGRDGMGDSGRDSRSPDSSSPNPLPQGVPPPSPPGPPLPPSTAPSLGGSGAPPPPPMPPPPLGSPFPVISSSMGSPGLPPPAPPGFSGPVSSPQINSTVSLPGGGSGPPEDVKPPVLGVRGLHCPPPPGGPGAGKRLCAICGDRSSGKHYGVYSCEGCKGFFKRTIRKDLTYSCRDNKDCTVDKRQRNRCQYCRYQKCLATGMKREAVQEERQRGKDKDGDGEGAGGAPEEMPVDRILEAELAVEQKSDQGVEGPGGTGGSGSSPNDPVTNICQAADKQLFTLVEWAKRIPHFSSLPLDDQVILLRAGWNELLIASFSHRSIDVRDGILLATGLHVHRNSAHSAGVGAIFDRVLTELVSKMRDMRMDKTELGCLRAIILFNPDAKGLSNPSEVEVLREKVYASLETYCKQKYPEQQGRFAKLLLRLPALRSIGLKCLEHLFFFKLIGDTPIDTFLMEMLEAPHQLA
Chain of Cellular tumor antigen p53 (Homo sapiens) (P04637 whole entry, looked up): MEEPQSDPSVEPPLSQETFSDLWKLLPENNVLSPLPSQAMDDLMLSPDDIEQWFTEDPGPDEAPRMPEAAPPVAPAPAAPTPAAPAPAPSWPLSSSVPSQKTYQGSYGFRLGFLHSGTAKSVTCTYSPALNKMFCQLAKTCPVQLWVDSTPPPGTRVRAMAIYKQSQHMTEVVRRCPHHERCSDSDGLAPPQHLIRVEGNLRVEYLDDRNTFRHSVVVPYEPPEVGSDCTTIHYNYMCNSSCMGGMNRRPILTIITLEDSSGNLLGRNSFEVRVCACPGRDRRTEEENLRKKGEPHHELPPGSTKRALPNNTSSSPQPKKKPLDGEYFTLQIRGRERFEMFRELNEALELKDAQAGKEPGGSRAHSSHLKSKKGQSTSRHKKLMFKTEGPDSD
Chain of Paired box protein Pax-6 (Homo sapiens) (P26367 whole entry, looked up): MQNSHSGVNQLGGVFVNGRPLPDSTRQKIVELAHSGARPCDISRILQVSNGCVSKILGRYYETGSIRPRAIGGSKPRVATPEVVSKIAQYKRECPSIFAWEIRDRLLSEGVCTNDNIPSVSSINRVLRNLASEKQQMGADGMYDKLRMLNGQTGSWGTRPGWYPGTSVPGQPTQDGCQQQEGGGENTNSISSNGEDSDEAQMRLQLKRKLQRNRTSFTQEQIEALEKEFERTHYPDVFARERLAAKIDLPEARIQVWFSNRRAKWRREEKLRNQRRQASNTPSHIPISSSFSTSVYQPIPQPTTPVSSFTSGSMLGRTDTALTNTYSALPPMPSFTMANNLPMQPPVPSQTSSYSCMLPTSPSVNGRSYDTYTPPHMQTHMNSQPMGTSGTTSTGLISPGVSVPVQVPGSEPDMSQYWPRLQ
Chain of human Vitamin D Receptor (VDR), VDR (gene 7421) (P11473 whole entry, looked up, the tested form may be a part): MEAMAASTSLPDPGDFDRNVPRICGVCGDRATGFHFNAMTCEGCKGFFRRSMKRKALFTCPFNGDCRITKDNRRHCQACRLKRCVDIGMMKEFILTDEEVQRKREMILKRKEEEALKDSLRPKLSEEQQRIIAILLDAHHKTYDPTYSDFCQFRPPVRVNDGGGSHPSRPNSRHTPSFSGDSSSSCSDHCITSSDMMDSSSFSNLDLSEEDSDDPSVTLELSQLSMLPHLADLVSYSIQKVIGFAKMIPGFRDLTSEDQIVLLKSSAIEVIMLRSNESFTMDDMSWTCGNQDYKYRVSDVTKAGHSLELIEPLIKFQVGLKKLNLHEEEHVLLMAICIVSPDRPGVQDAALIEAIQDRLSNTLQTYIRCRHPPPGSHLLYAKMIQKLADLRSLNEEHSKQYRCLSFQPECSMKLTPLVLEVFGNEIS
Chain of Retinoic acid receptor RXR-alpha (Homo sapiens) (P19793 whole entry, looked up, the tested form may be a part): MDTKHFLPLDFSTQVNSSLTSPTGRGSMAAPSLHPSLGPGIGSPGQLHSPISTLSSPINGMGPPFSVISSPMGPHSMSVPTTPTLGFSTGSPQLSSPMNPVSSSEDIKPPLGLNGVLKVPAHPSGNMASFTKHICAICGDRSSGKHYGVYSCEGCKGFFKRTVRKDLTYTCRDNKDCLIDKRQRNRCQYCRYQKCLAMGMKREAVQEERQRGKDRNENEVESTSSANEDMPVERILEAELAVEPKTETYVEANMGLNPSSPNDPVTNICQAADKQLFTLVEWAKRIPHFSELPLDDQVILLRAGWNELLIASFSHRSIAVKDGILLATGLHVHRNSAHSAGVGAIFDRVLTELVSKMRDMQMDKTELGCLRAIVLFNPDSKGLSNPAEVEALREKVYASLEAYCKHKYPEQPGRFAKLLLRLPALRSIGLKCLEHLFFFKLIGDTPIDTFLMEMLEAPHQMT
Chain of Hepatocyte nuclear factor 4-alpha (Homo sapiens) (P41235 whole entry, looked up, the tested form may be a part): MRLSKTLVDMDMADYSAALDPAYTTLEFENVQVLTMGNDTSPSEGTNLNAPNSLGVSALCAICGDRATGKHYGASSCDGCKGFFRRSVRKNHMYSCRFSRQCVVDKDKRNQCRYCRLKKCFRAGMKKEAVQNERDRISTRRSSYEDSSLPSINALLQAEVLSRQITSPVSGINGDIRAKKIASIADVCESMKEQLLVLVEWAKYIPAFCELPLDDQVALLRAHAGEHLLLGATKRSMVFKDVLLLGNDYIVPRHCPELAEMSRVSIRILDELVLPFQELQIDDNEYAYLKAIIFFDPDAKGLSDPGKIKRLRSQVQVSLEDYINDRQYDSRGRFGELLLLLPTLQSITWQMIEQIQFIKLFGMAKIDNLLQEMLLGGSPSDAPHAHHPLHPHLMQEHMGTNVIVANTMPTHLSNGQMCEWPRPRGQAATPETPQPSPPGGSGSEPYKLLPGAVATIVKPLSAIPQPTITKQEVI

O=C(c1ccccc1)c1ccccc1O
active: [4] 148 µM | [8] 156 µM | [11] 75.9 µM
inactive: [1] | [2] | [3] | [5] | [6] | [7] | [9] | [10] | [12]

Cc1ccccc1S(N)(=O)=O
inactive: [1] | [3] | [5] | [13] | [6] | [7] | [9] | [10] | [11] | [14] | [15] | [16] | [17]

Cc1cc(-n2nc3ccc(Cl)cc3n2)c(O)c(C(C)(C)C)c1
inactive: [1] | [3] | [4] | [5] | [18] | [19] | [6] | [8] | [10] | [15] | [16] | [17]

CC(C)=CCOC(=O)c1ccccc1
inactive: [1] | [2] | [3] | [4] | [13] | [18] | [6] | [7] | [8] | [9] | [10] | [11] | [12] | [14] | [15] | [17] | [20]

O=C(O)c1cc(Cl)cc(Cl)c1O
inactive: [1] | [2] | [4] | [13] | [18] | [19] | [6] | [9] | [10] | [11] | [12] | [14] | [15] | [16] | [17] | [20]

COc1ccccc1OCC(O)CO (stereo not given)
inactive: [1] | [2] | [13] | [18] | [19] | [7] | [8] | [9] | [11] | [14] | [15] | [16] | [17] | [20]

Cc1cc(C)c(S(=O)(=O)O)cc1N=Nc1cc(S(=O)(=O)O)c2ccccc2c1O
inactive: [1] | [2] | [5] | [13] | [19] | [6] | [7] | [8] | [11] | [12] | [14] | [15] | [16] | [20]

F[B-](F)(F)F
inactive: [1] | [4] | [18] | [19] | [7] | [8] | [10]

CC=CC(=O)O
inactive: [1] | [2] | [3] | [13] | [18] | [19] | [6] | [7] | [8] | [9] | [10]

NC(=O)c1ccc([N+](=O)[O-])cc1Cl
inactive: [1] | [3] | [5] | [13] | [19] | [6] | [7] | [8] | [9] | [11] | [14] | [15] | [16] | [17] | [20]

Nc1ccc(S(=O)(=O)Nc2cnc3ccccc3n2)cc1
inactive: [1] | [2] | [3] | [4] | [5] | [13] | [18] | [19] | [6] | [7] | [9] | [10] | [12] | [14] | [15] | [16] | [17] | [20]
active: [11] 31.5 µM

CC1(C)S[C@@H]2[C@H](NC(=O)[C@H](N)c3ccccc3)C(=O)N2[C@H]1C(=O)O
inactive: [2] | [3] | [4] | [13] | [19] | [6] | [8] | [14] | [15] | [16] | [17] | [20]

NC(=O)c1ccc(N)cc1
inactive: [1] | [2] | [3] | [5] | [18] | [19] | [6] | [9] | [11] | [12] | [14] | [15] | [20]

Cc1cc2nc3c(=O)[nH]c(=O)nc-3n(C[C@H](O)[C@H](O)[C@H](O)CO)c2cc1C
inactive: [1] | [3] | [4] | [5] | [18] | [19] | [6] | [9] | [10] | [14] | [15] | [16] | [20]

[O-][n+]1ccc(Cl)cc1
inactive: [1] | [2] | [3] | [4] | [5] | [13] | [18] | [19] | [6] | [9] | [11] | [12] | [15]

CCOC(=O)CC(=O)OCC
inactive: [1] | [2] | [3] | [4] | [13] | [19] | [10] | [12] | [14] | [15] | [16] | [17] | [20]

CCCCOC(=O)COc1ccc(Cl)cc1Cl
inactive: [1] | [2] | [4] | [5] | [13] | [19] | [7] | [8] | [9] | [11] | [12] | [14] | [15] | [16] | [17] | [20]

COC(=O)c1ccccc1
inactive: [1] | [2] | [4] | [18] | [19] | [6] | [7] | [9] | [10] | [12] | [14] | [15] | [16] | [17] | [20]
